# Screening results as filed in PubChem BioAssay.
# GRK2 aptamer HTS – inhibitors of human GRK2 displacing RNA aptamer. P25098. bead flow cytometry, FAM-aptamer displacement from GRK2. inhibition of aptamer binding, % at 10 µM. 330,000 tested, 0.59% active. AID 488847;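 active = inhibition of aptamer binding above 40%, roughly 3 SD of noise, on plates passing a quality check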;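 also: median bead fluorescence of bound FAM aptamer so fluorescent compounds give negative values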
# PP1 inh – blocks human PP1-alpha phosphatase, a PP5 counter-screen. P62136. purified PP1alpha, OMFP fluorescence. inhibition, % at 6.7 µM. 320,000 tested, 0.9% active. AID 2235;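 active = inhibition above the mean inhibition of all tested compounds plus 3 SD, computed separately for each screening campaign, cut at about 15% in these data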
# B2AR ag – human beta-2 adrenergic receptor agonism by FAP | AID 504454 | P07550 | response, % (test concentration not listed) | 340,000 tested, 0.43% active | Am2.2-beta2AR cells, FAP receptor internalization, flow cytometry;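 active = response above a set limit, near 3 SD of response in nonfluorescent compounds, cut at about 42% in these data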
# Target sequence (P07550 whole entry, looked up): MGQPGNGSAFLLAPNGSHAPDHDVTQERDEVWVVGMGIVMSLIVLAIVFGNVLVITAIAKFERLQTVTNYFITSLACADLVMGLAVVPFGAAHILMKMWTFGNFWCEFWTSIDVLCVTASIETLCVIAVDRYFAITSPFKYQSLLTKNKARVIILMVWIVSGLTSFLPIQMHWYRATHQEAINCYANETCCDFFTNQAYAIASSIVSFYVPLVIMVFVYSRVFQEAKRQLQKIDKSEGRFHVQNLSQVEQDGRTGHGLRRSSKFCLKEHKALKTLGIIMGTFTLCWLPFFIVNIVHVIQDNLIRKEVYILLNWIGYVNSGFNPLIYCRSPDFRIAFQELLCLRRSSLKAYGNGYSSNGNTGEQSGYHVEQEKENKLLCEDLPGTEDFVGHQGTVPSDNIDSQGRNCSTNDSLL
# Granule exo inh – lytic granule exocytosis inhibition; TALL-104 LAMP-1 surface exposure, flow cytometry; cells stimulated with thapsigargin and PMA; inhibition, % at 10 µM; 360,000 tested, 0.66% active; AID 651702;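 active = inhibition above about 55%, limit read from the data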
# NadD block – NadD (S. aureus) enzyme inhibition; inhibition, % at 20 µM; purified NadD enzyme, colorimetric absorbance read-out; 360,000 tested, 0.78% active; in the data active = inhibition above about 26%
# GRK2 CP1 – confirmation of human GRK2 inhibitors displacing RNA aptamer; shares compounds with GRK2 aptamer HTS; bead-bound GRK2, FAM-aptamer displacement, flow cytometry; aptamer displacement, % at 10 µM; 2,000 tested, 4% active;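 active = aptamer displacement above 40%, near three times the noise of non-fluorescent compounds, on plates passing quality checks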;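 also: negative values mostly reflect intrinsic compound fluorescence rather than true enhancement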
# Aptamer quench 1 – counter-screen for GRK2 aptamer inhibitors: fluorescent aptamer quenchers; fluorescence change (kMESF span), kMESF (no concentration beside the values); AID 504521; 110 tested, under 10 active; shares compounds with GRK2 aptamer HTS; Fluorescent RNA aptamer beads, quenching, flow cytometry; stronger effect = higher value;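 active = compounds whose bead fluorescence drops by more than 37 kMESF across the dose range, marking them as dye quenchers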
# FAM quench CP1 – counter-screen for GRK2 aptamer inhibitors: fluorescent aptamer quenchers; shares compounds with GRK2 aptamer HTS; Carboxyfluorescein RNA aptamer on beads, flow cytometry quenching; stronger effect = lower value; fluorescence response (% of DMSO), % at 10 µM; 2,000 tested, under 10 active; AID 504580;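 active = compounds that quench the bead-bound fluorescent RNA probe, cutting fluorescence to under half of the solvent control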;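 also: counterscreen run without GRK2 so only probe quenching by compound is measured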
# GRK2 CP2 – human GRK2 inhibition confirmation, cherry pick 2 | shares compounds with GRK2 aptamer HTS | 360 tested, under 10 active | bead-bound GRK2, FAM-aptamer displacement, flow cytometry | inhibition of aptamer binding, % at 10 µM;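 active = inhibition of aptamer binding above 40%, about triple the noise seen with nonglowing compounds, on plates passing quality control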;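 also: negative values mostly come from compounds that fluoresce themselves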
# FAM quench SP – counter-screen for GRK2 binding hits: quenchers of fluorescent RNA aptamer; shares compounds with GRK2 aptamer HTS; carboxyfluorescein RNA aptamer beads, flow cytometry quenching; stronger effect = lower value; fluorescence response vs DMSO, % at 10 µM; 360 tested, under 10 active; AID 588494;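 active = response vs DMSO under 50%, meaning signal dropped by over half, treated as fluorescence quencher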;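 also: labelled aptamer on streptavidin beads without GRK2 as a quench counter-screen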
# Hits are given with their value; n = inactive; x = no result given. In the library only some 2.9% were active in any assay of this set; here they are far more common.
SMILES,GRK2 aptamer HTS,PP1 inh,B2AR ag,Granule exo inh,NadD block,GRK2 CP1,FAM quench CP1,others
C=C(C)C(=O)Nc1cccc(C2=NOC3(C2)C[C@@H](C(N)=O)N(C(=O)C(=C)C)C3)c1 (some centres not stated),75,n,n,n,n,43,n,Aptamer quench 1=n
CCOC(=O)C1CCN(CC(=O)Nc2c(C(=O)OC)[nH]c3cccc(C)c23)CC1,54,n,n,n,n,n,n,
CCOc1ccccc1NC(=O)/C=C/c1ccccc1[N+](=O)[O-],n,n,n,n,n,x,x,
CC(=O)Nc1ccc(S(=O)(=O)NNC(=O)c2cccc(Cl)c2)cc1,92.0,n,n,n,n,n,n,
COc1ccc(/C=C2/SC(=S)N(CC(=O)O)C2=O)cc1OCc1ccc(Cl)cc1,n,n,n,n,n,x,x,
O=C(NNc1c(Cl)cc(Cl)cc1Cl)C1CCC1,n,n,n,n,n,x,x,
CC(=O)NCCNc1nc2cc(-c3ccsc3)sc2c(=O)n1C,x,x,x,n,n,x,x,
COc1ccc(-n2nc3c(N4CCC(C(=O)NCCc5ccccc5C)CC4)nnc(C)c3c2C)cc1,n,n,n,n,n,x,x,
[O-]/C(=C(\C(=S)Nc1ccc(Cl)cc1)[n+]1ccccc1)c1ccc(OC(F)F)cc1,53,n,n,n,n,n,n,
COc1cccc(CN2CCC(C(=O)N3CCN(c4ccccc4F)CC3)CC2)c1OC,60,n,n,n,n,x,x,GRK2 CP2=n;FAM quench SP=n
CCOc1ccc(S(=O)(=O)Nc2cccc(C(=O)N3CCN(c4ccccc4O)CC3)c2)cc1,n,n,n,n,n,x,x,
O=C(COC(=O)c1cccc(Cl)c1)Nc1cccc(S(=O)(=O)NC2=NCCC2)c1,n,x,n,n,n,n,n,
CCOC(=O)C1=C(COC(=O)c2ccco2)NC(=O)NC1CC (configuration not stated),83.0,n,n,n,n,n,n,
CNC(=O)c1[nH]cnc1C(=O)Nc1cccc(Cl)c1,91,n,n,n,n,93,n,Aptamer quench 1=n
CCCOc1ccc(CN(C(=O)c2cccc(OC)c2)C2CCS(=O)(=O)C2)cc1 (configuration not stated),99,n,n,n,n,n,n,
Cc1ccccc1CNC1CCCCC1,n,n,n,n,n,x,x,
Cc1ccc(/C=C(\CCC(=O)O)c2nc3ccccc3s2)cc1[N+](=O)[O-],n,n,n,n,n,x,x,
COc1ccc(CC(=O)Nc2ccccc2N2CCCCC2)cc1OC,n,n,n,n,n,x,x,
CC1(C(=O)NCCCN2CCCC2=O)CCN1CCc1ccccc1 (configuration not stated),x,x,x,n,n,x,x,
Cc1ccc(NS(=O)(=O)c2ccc(NC(=O)c3cccc(NC(=O)C(C)C)c3)cc2)cc1,n,n,n,n,n,x,x,
CC(C)(C)OC(=O)[C@H](Cc1ccccc1)NC(=O)c1[nH]cnc1C(=O)Nc1cccc(Cl)c1,n,n,n,n,n,n,n,
COC(=O)/C=C1\N/C(=N/c2nc(C)c3cc(OC)ccc3n2)NC1=O,55.0,n,n,n,n,n,n,
Cc1cccc(OCCSc2cc(C)nc(N)n2)c1,n,n,n,n,n,x,x,
CCN(C[C@H]1N[C@@](CC)(C(=O)OC)[C@H]2C(=O)N(C)C(=O)[C@@H]12)S(=O)(=O)c1ccc(F)cc1,n,x,n,n,n,x,x,
CCOc1ccccc1N(C)C(=O)CCS(=O)(=O)c1ccc2c(c1)NC(=O)CO2,n,n,n,n,n,x,x,GRK2 CP2=n;FAM quench SP=n
SMILES,GRK2 aptamer HTS,PP1 inh,B2AR ag,Granule exo inh,NadD block,GRK2 CP1,FAM quench CP1,others
O=C(CCSCCC(=O)N1CCCC1)N1CCCC1,45.0,n,n,n,n,n,n,
CCCC(=O)Nc1ccc2c(c1)nc(CCNC(=O)c1ccccc1)n2C,n,n,n,n,n,n,n,
O=C(CSc1nncs1)N1CCN(C(=O)c2ccco2)CC1,81.0,n,n,n,n,n,n,
CC1CCN(C(=O)c2[nH]cnc2C(=O)Nc2cccc(Cl)c2)CC1,n,n,n,n,n,n,n,Aptamer quench 1=n
O=S(=O)(c1cccc(Cl)c1Cl)N1CCCCC1,82.0,n,n,n,n,n,n,
COc1ccc(Cc2c(O)nc(SC)n(C(C)=O)c2=O)cc1,100.0,n,n,n,n,n,n,
COCCN1C(=O)/C(=C/c2ccc(N3CCCC3)cc2)SC1=S,57.0,n,n,n,n,n,n,
NC(N)=NN=C1CCC(c2ccccc2)CC1 (configuration not stated),n,n,n,n,n,x,x,
CN1C(=S)N(c2cccnc2)C(=O)/C1=C\c1ccc(N(C)C)cc1,x,x,n,n,n,x,x,
Oc1ccc(CN2CCCCC2)c2cccnc12,n,n,n,n,n,x,x,
N#C/C(=C\c1ccc(N2CCOCC2)o1)c1nc2ccccc2[nH]1,n,n,n,n,n,x,x,
O=C(Nc1cccc(Cn2cccn2)c1)c1cc2c(s1)CCCC2,94,n,n,n,n,n,n,
NS(=O)(=O)c1ccc(NC(=S)N2CCN(c3ccccc3Cl)CC2)cc1,48.0,n,n,n,n,x,x,GRK2 CP2=n;FAM quench SP=n
O=c1c2cc(Cl)ccc2[nH]c(=S)n1Cc1cccs1,n,n,n,n,n,x,x,
O=C(OCc1ccc([N+](=O)[O-])cc1)C1CC(=O)N(Cc2ccccc2)C1 (configuration not stated),n,x,n,n,n,x,x,
Cc1ccc(-c2nc(CS(=O)(=O)CC(=O)N3CCCCCC3)c(C)o2)cc1,73.0,n,n,n,n,n,n,
O=C(Cc1cccs1)N=Nc1c(O)[nH]c2ccccc12,n,n,n,n,n,x,x,
O=P(c1ccccc1)(c1ccccc1)c1cc(S(=O)(=O)O)ccc1O,74.0,x,n,n,n,52.4,n,Aptamer quench 1=n
C[C@@H](NC(=O)c1[nH]cnc1C(=O)Nc1cccc(Cl)c1)c1ccccc1,n,n,n,n,n,n,n,
O=C(CSc1nc(=O)n2ccccc2n1)N1N=C(c2cccs2)CC1c1ccc(F)cc1 (configuration not stated),n,n,n,n,n,x,x,
CSc1ccc(CN2CCN(C(C)C)C(CCO)C2)cc1 (configuration not stated),91.0,n,n,n,n,n,n,
